About 2,200 (0.71%) of roughly 310,000 compounds showed an effect of 50% or more. Effects have a minus sign here. Many of the other results were omitted from the sample, so strong results are more common in it than they were.

human ether-à-go-go-related gene (hERG) potassium channel, sequence (Q12809 whole entry, looked up): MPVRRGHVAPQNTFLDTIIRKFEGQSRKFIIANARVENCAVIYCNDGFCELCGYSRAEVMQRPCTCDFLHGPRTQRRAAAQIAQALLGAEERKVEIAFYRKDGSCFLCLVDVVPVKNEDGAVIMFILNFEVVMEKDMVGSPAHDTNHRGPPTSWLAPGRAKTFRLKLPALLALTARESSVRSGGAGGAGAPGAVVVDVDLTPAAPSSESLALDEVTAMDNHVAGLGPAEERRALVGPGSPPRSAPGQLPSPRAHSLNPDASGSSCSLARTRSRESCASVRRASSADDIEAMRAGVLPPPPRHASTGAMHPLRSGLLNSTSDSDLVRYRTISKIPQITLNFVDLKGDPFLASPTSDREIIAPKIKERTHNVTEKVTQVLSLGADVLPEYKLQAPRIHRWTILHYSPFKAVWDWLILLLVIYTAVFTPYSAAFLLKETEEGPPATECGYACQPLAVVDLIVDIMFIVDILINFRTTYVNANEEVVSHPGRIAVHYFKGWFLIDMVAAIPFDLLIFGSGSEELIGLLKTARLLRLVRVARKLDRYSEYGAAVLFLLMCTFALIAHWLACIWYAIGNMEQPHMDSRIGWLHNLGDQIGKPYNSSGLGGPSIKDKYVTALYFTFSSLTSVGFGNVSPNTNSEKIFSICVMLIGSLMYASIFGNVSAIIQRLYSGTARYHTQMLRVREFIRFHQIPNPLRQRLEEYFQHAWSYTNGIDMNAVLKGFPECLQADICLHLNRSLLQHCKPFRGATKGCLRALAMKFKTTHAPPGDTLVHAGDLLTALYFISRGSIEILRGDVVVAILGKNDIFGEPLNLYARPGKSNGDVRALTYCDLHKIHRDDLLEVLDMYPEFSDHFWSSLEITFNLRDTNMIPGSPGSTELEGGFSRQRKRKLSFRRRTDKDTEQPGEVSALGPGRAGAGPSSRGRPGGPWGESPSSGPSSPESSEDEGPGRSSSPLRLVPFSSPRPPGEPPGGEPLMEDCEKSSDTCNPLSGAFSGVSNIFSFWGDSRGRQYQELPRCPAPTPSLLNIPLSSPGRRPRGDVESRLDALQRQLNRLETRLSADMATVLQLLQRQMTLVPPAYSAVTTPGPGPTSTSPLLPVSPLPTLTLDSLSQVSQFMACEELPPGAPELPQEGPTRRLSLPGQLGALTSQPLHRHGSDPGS

This assay addresses human ether-à-go-go-related gene (hERG) potassium channel (human, UniProt Q12809). Kind of assay: primary screen, population patch clamp on CHO cells stably expressing hERG; higher = less effect of the substance.
Turning to `CCN(CC)S(=O)(=O)c1ccc(-n2cnc3cc(C)c(C)cc32)nc1`, the “hERG current change (%, negative = inhibition) at 1uM” value was 14.1%.

Take `COc1ccc(-c2nn(-c3ccccc3)cc2/C=N/Nc2ccc3ccccc3n2)cc1OC`: the “hERG current change (%, negative = inhibition) at 1uM” value is reported as 7.59%.

In the case of `CN(Cc1ccc(OC(F)F)cc1)C(=O)c1ccc(S(=O)(=O)N(C)c2ccccc2)cc1`, the “hERG current change (%, negative = inhibition) at 1uM” value is -19.2%.

Regarding `O=C(NCc1cccnc1)c1cccn2c(=O)c3sccc3nc12`, the “hERG current change (%, negative = inhibition) at 1uM” value is -16.3%.

As to `COc1cc2c(cc1OC)CN(CCC(C)c1ccc(Cl)cc1)CC2.O=C(O)/C=C\C(=O)O` (stereo not shown), the “hERG current change (%, negative = inhibition) at 1uM” value is -50.5%.

For `CCC1CCCCN1CC(=O)c1c(C)[nH]c2ccc(OC)cc12` (stereo not shown), the “hERG current change (%, negative = inhibition) at 1uM” value is listed as -5.25%.

On to `CC(C(=O)Nc1cccc(S(=O)(=O)N2CCOCC2)c1)N1CCN(C/C=C/c2ccccc2)CC1` (stereo not shown), for which the “hERG current change (%, negative = inhibition) at 1uM” value is recorded as -32.5%.

For `Cc1ccc(-c2nn(-c3ccccc3)cc2/C=N/n2c(-c3cccs3)n[nH]c2=S)cc1`, the “hERG current change (%, negative = inhibition) at 1uM” value is on record as 15%.

For the compound `COc1cccc(CC2(CO)CCCN(Cc3cn(C)c4ccccc34)C2)c1` (stereo not shown), the “hERG current change (%, negative = inhibition) at 1uM” value is given as -54.8%.

Consider `COc1cccc(CN2CCN(Cc3cccn3-c3cccnc3)CC2CCO)c1` (stereo not shown), for which the “hERG current change (%, negative = inhibition) at 1uM” value is recorded as -62.2%.

For the compound `COc1ccc(C(=O)CSc2nc(-c3ccccn3)nc(C)c2Cl)cc1`, the “hERG current change (%, negative = inhibition) at 1uM” value is on record as 13%.

Consider `Clc1ccc(SCCOCCN2CCCCCC2)cc1.O=C(O)C(=O)O`, for which the “hERG current change (%, negative = inhibition) at 1uM” value was -20.6%.

As to `C/C=C(\C)C(=O)NCCN1C2=NC[C@H](Cc3ccc(O)cc3)N2C[C@@H]1Cc1ccc(OC)cc1`, the “hERG current change (%, negative = inhibition) at 1uM” value is reported as 10.6%.

`COc1cccc(C(=O)C2CCCN(C/C=C/c3ccccc3OC)C2)c1` (stereo not shown): the “hERG current change (%, negative = inhibition) at 1uM” value worked out at -2.82%.

Take `COc1ccccc1N1CCN(C(=O)CCCN2C(=O)c3cccc4cccc(c34)C2=O)CC1.Cl`: the “hERG current change (%, negative = inhibition) at 1uM” value is -89.5%.

Consider `O=C(CSC1=NS(=O)(=O)c2cc(F)ccc2N1)Nc1cccc(F)c1`, for which the “hERG current change (%, negative = inhibition) at 1uM” value was 2.39%.

On to `COc1ccc(C(CCN2CCCCC2)c2c(O)cc(OC)cc2OC)cc1` (stereo not shown), for which the “hERG current change (%, negative = inhibition) at 1uM” value is given as -71.3%.

Take `Cc1sc2nc(CN3CCCC3)nc(N3CCN(S(=O)(=O)c4cccs4)CC3)c2c1C`: the “hERG current change (%, negative = inhibition) at 1uM” value is -65.2%.

In the case of `CCOc1cc(N2CCOCC2)c(OCC)cc1NC(=O)Cn1nc(C)c([N+](=O)[O-])c1C`, the “hERG current change (%, negative = inhibition) at 1uM” value stood at 6.15%.

Turning to `O=S(=O)(Nc1nc2ccccc2nc1NCCN1CCOCC1)c1cccc(Cl)c1`, the “hERG current change (%, negative = inhibition) at 1uM” value is recorded as 8.11%.

For `Cc1ccc(NC(=O)CSc2nnc(-c3cccnc3)n2-c2ccc(C)cc2)cc1`, the “hERG current change (%, negative = inhibition) at 1uM” value is given as 2.22%.

Consider `Oc1cnn(-c2ccccc2)c1`, for which the “hERG current change (%, negative = inhibition) at 1uM” value worked out at 5.96%.

Regarding `O=c1nc2ccccc2c2n1CC(CN1CCN(c3ccc(F)cc3)CC1)N2` (stereo not shown), the “hERG current change (%, negative = inhibition) at 1uM” value was -65.6%.

`Cl.Clc1ccc(CN2C3=NCCN3c3ccccc32)cc1`: the “hERG current change (%, negative = inhibition) at 1uM” value is on record as -40.4%.

As for `COc1ccc(CCC(=O)Nc2ccc(Cn3ccnc3)cc2)cc1`, the “hERG current change (%, negative = inhibition) at 1uM” value is listed as 10.4%.

Regarding `CN(C)CCCn1c(SCC(=O)Nc2nc(-c3cccc(Br)c3)cs2)nc2ccccc2c1=O`, the “hERG current change (%, negative = inhibition) at 1uM” value is on record as -3.37%.

As to `O=C(NCCCCC(NC(=O)c1ccc([N+](=O)[O-])cc1)C(=O)O)c1ccc([N+](=O)[O-])cc1` (stereo not shown), the “hERG current change (%, negative = inhibition) at 1uM” value was -6.29%.

Regarding `CC(=O)N1CCN(c2ccnc3cc(Cl)ccc23)CC1`, the “hERG current change (%, negative = inhibition) at 1uM” value is listed as -23.2%.

Consider `CCOC(=O)N/N=C/c1cccnc1`, for which the “hERG current change (%, negative = inhibition) at 1uM” value turned out to be 5%.

Take `CC1(C)CC(=O)c2cc(OCC(=O)NCCN3CCOCC3)ccc2O1`: the “hERG current change (%, negative = inhibition) at 1uM” value is 16.6%.

Take `CCOC(=O)c1[nH]c2ccc(Br)cc2c1NC(=O)CCN1CCCC(C)C1` (stereo not shown): the “hERG current change (%, negative = inhibition) at 1uM” value is reported as -66.8%.

In the case of `CCN(c1ccccc1)S(=O)(=O)c1ccc(F)cc1`, the “hERG current change (%, negative = inhibition) at 1uM” value is listed as 8.48%.

For `CC1CCCC(C)N1C(=O)COC(=O)CCC1CCCC1` (stereo not shown), the “hERG current change (%, negative = inhibition) at 1uM” value is 9.29%.

Consider `O=C(COc1ccc(F)cc1)Nc1ccc(-n2cnnn2)cc1`, for which the “hERG current change (%, negative = inhibition) at 1uM” value is recorded as -27.2%.

With `Cc1ccc(Cn2c(=N)c(S(=O)(=O)c3ccc(C)cc3)cc3c(=O)n4ccccc4nc32)cc1`, the “hERG current change (%, negative = inhibition) at 1uM” value is listed as 6.66%.

For the compound `CC(C)N1C(=O)S/C(=C/c2ccc3c(c2)n(C)c(=O)n3C)C1=O`, the “hERG current change (%, negative = inhibition) at 1uM” value is listed as -5.59%.

Turning to `COCC(=O)N1CCC(Oc2ccc(C(=O)NCc3cnc(C)cn3)cc2)CC1`, the “hERG current change (%, negative = inhibition) at 1uM” value amounted to 13%.

For the compound `C[C@H]1CN=C2N(CCNC(=O)CCC3CCCCC3)[C@H](Cc3ccc(O)cc3)CN21`, the “hERG current change (%, negative = inhibition) at 1uM” value worked out at 14.3%.

In the case of `Cc1ccccc1[C@]1(C)ON(c2ccccc2C(F)(F)F)C1=O`, the “hERG current change (%, negative = inhibition) at 1uM” value was determined as 14.2%.

Consider `CCOC(=O)C1(Cc2cccc(OC)c2)CCCN(Cc2nccn2CC)C1` (stereo not shown), for which the “hERG current change (%, negative = inhibition) at 1uM” value is -13.5%.

Take `CC1CCN(CC(C)OC(=O)c2ccc3c(c2)OCCO3)CC1.Cl` (stereo not shown): the “hERG current change (%, negative = inhibition) at 1uM” value was 3.75%.

Regarding `C=CCOc1ccccc1CN1CCC(Cc2ccccc2)CC1`, the “hERG current change (%, negative = inhibition) at 1uM” value is -51.6%.

For `COc1ccc(NC(=O)CN2CCN(S(=O)(=O)N(C)C)CC2)cc1`, the “hERG current change (%, negative = inhibition) at 1uM” value is 13.9%.

The values above are taken from publication PMC4336329 (PLoS ONE, 2015).
